In PubChem BioAssay (NCI) one finds growth data, which are given here for twelve compounds.

About 83,000 compounds went through this panel and 20% of them were active in at least one assay; those are over-represented in the sample as a whole.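 Testing used 96-well plates and a 48-hour single-concentration exposure. Example: -40 means 40% of the starting cells died.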 A number with no mark means an inactive call. Activity calls are given as the source filed them. The calls were made as follows: active = growth percent below 10; inactive = the rest.

In the test the test system is HL-60(TB) leukemia. Put plainly: NCI-60 one-dose screen, 48 h (100 = growth as untreated, 0 = no growth, -100 = all killed). The following applies: 10 µM unless noted.
Turning to `COc1ccc(NC(=O)CSc2nnc(-c3ccc(-c4nc5ccccc5[nH]4)cc3)o2)cc1`, the growth is 43.5%.
The value for `O=C(c1ccc(Cl)cc1)c1ccc(OCCCN2CCN(c3ccncc3)CC2)cc1` was -3.36% (active).
With `Cc1ccc(N=Nc2c(N)nn3c(-c4cc5ccccc5oc4=O)ccnc23)cc1`, the growth is 36.4%.
As for `O=C(O)c1ccc(-c2ccc(/C=N/NC(=O)c3[nH]c4ccc(Br)cc4c3-c3ccccc3)o2)cc1`, the figure is -18.5% (active).
As for `COc1ccc(-c2nc3cc(C)ccc3n2CC(=O)N=Nc2c(O)[nH]c3ccc(Cl)cc23)cc1`, the figure is 41.1%; as for `Cc1ccc(-c2cc(C(=O)N=Nc3c(O)[nH]c4ccc(Br)cc34)c3ccccc3n2)cc1`, 15.8%.
In the case of `Cc1ccc(NCC(=O)Cn2cc(COc3ccc(C=Nc4cnc5ccccc5c4)cc3)nn2)cc1`, the growth was 101%.
For the compound `CC1(C)CC[C@]2(C(=O)O)CC[C@]3(C)C(=CCC4[C@@]5(C)C[C@@H](O)[C@@H]6OC(c7ccco7)OC[C@@]6(C)C5CC[C@]43C)C2C1` (some centres not stated), the growth is 13.5%.
On to `COc1ccc(C2CC(c3ccc(S(=O)(=O)NCCNc4nc(Nc5ccc(F)cc5)nc(N(C)C)n4)cc3)=Nc3c(N)nc(N)nc3N2)cc1` (configuration not stated), for which the growth was 52.5%.
As for `COc1cc(CNC(=O)/C=C/c2ccc3c(c2)OCO3)ccc1OCc1cn(-c2ccc([N+](=O)[O-])cc2)nn1`, the figure is 97%.
Take `Cn1cc(-c2cc(N)n3nc(-c4cn(C)c5ccccc45)cc3n2)c2cc(Cl)ccc21`: the growth is -26% (active).
For the compound `O=C(CNc1nc(-c2ccccc2)cs1)Nc1ccc(Cl)cc1`, the growth was -46.7% (active).
